Source: PubChem BioAssay
This is one part of a sample in which hits are shown more often than they occur.
RBX1-CUL1 inh: human ROC1-CUL1 E3 ligase inhibition; P62877+Q13616; in vitro K48 di-Ub FRET, acceptor:donor ratio, 45 min; inhibition, % at 10 µM; 140,000 tested, 0.6% active; AID 1347404; in the data active = inhibition above about 25%
Hits are given with their value; n = inactive.

SMILES	RBX1-CUL1 inh
COc1ccccc1C1=Nn2c(nc3sc(C(=O)Nc4ccccc4Cl)c(C)c3c2=O)SC1	n
O=C(OCc1ccc(Br)cc1)c1ccccc1N1C(=O)c2ccccc2C1=O	n
CC(=O)Nc1cccc2c1C(=O)N(c1cccc(C(=O)O)c1)C2=O	n
COc1cc(/C=C2\SC(=S)N(Cc3ccccc3)C2=O)ccc1OCC(=O)O	n
CCOC(=O)c1nn(-c2ccc(C)cc2)c(N=Nc2ccc3c(c2)OCCO3)c1O	n
C=CCN1C(=O)NC(=O)/C(=C\c2cc(Br)ccc2OCc2ccc(Cl)cc2Cl)C1=O	101.0
O=[N+]([O-])c1ccc(N2CCN(S(=O)(=O)c3ccc4ccccc4c3)CC2)cc1NCc1ccccc1	n
O=C(Cc1ccc(Br)cc1)Nc1nnc(COc2ccc(Cl)cc2)s1	n
CC(C)c1ccc(/C=C2\CCCc3ccccc3C2=O)cc1	n
Cc1ccc(OCCCOc2cccc(/C=C3\C(=O)NN(c4ccccc4)C3=O)c2)cc1	25
O=C(CN(Cc1ccc(Cl)cc1Cl)S(=O)(=O)c1ccc(Cl)cc1)Nc1ccccc1Br	n
COc1ccc(CNC(=O)C(CC(C)C)N2Cc3ccccc3C2=O)cc1 (configuration not stated)	n
Nc1cnc(Br)cc1Br	n
COc1ccc(-c2cc(-c3ccc(C)cc3)nc3sc(C(=O)Nc4c(C)cc(C)cc4C)c(N)c23)cc1OC	n
Cc1ccc(CN2CCC(CN(C)CC(C)(C)C)CC2)o1	n
CCN(CC)S(=O)(=O)c1ccc2c(c1)N(CC(=O)Nc1cccc(C(C)=O)c1)C(=O)CO2	n
O=C1C(=O)c2c(C(=O)c3cccs3)coc2-c2ccccc21	n
COc1ccc(-c2cc(C(F)(F)F)n3nc(C(=O)NCc4ccco4)c(Br)c3n2)cc1	28.9
COCCOc1ccc(C(=O)Nc2cccc(C)c2)cc1	n
COc1ccc(N2C(=O)/C(=C/c3cc(C)n(-c4ccc(NC(C)=O)cc4)c3C)C(=O)NC2=S)cc1	n
O=C1NC(=S)N(c2ccc(F)cc2)C(=O)/C1=C\c1ccc(N2CCOCC2)o1	n
COc1cnc2c(=O)n(C)c(=O)n(C)c2n1	n
COc1cc(/C=C2/SC(=S)N(CC(=O)O)C2=O)ccc1OC(=O)c1ccc(C)cc1	93.0
COc1cc(/C=C2/C(=O)NN(c3ccc(C)c(Cl)c3)C2=O)cc(Cl)c1O	n
COC(=O)[C@@H]1C(c2ccccc2)N=C(c2ccccc2)[C@H]1C (some centres not stated)	n
SMILES	RBX1-CUL1 inh
Cc1sc2nc(SCC(=O)c3ccc(O)c(O)c3)[nH]c(=O)c2c1C	67
Cc1ccc(C(=O)Nc2sc3c(c2C(=O)O)CCCC3)cc1	47.0
Cc1ccc(NC(=O)c2cccc3c2C(=O)c2ccccc2-3)cc1	n
COc1cc(Br)c(C2C3=C(CC(C)(C)CC3=O)N=C(C)C2C(=O)OC2CCCCC2)cc1OC (configuration not stated)	n
Cc1ccccc1C(c1ccccc1)C1C(=O)c2ccccc2C1=O (configuration not stated)	n
CCOc1ccc(N=C2NC(=O)/C(=C/c3cc(Br)c(OC)c(OC)c3)S2)cc1	n
Cc1cccc(OCCOc2c(Cl)cc(Cl)cc2/C=C2\C(=O)NN(c3ccccc3)C2=O)c1	97.8
Cn1c(-c2ccccc2)nc(=S)c2ccccc21	n
COC(=O)c1cc(NC(=O)Cc2ccc(Br)cc2)cc(C(=O)OC)c1	n
C(=C\c1ccccc1)/CN1CCN(Cc2nc(-c3cnccn3)no2)CC1	n
COC1=CCCSC1=Nc1ccccc1	29.9
CCOc1ccc(NC(=O)CSc2oc(-c3ccco3)nc2S(=O)(=O)c2ccc(C)cc2)cc1	n
CC(C)OC(=O)c1c(NC(=O)COc2cccc(Br)c2)sc2c1CCCC2	n
O=c1[nH]c2cc(Cl)ccc2c(-c2ccccc2)c1Sc1nc2ccccc2n1CCc1ccccc1	n
Cc1cc(/C=C2\C(=O)NC(=S)N(C)C2=O)c(C)n1-c1ccccc1F	n
COc1ccccc1/C=C/C(=O)c1ccccc1	n
CSCCOC(=O)C1C(C)=NC(=O)NC1c1ccc(F)cc1 (configuration not stated)	n
COC1=CC(=NC#N)C(Br)=CC1=NC#N	104
C=CCN1C(=O)/C(=C\c2cccc(OCc3ccc(F)cc3)c2)C(=O)NC1=S	n
COc1cc(C(=O)Nc2nnc(S(=O)(=O)N(C)c3ccccc3)s2)cc(OC)c1OC	n
CCOc1cc(/C=C2\C(=O)NN(c3ccccc3)C2=O)cc(Br)c1OCc1ccccc1C	29.6
CCSc1nc2sc(C)c(C)c2c(=O)[nH]1	n
O=C1OC(c2ccc3ccccc3c2)=N/C1=C/c1ccc(-c2cc(Cl)ccc2Cl)o1	n
Cc1ccc(-n2c(Cl)c(Cl)nc(Cl)c2=O)cc1	45.0
CC(=O)c1ccc(C(=O)N2CCc3[nH]nc(-c4ccccc4)c3C2)s1	n
SMILES	RBX1-CUL1 inh
CCN(CC)c1ccc(/C=C2/N=C(c3ccc(OC)c(OC)c3)OC2=O)cc1	n
COc1cc(/C=C2\C(=O)NN(c3ccccc3)C2=O)cc(OC)c1OC	n
COc1cc(N2CCCC2)c(OC)cc1CC1=NC(=O)N(Cc2ccccc2F)C1=O	n
CCOc1ccccc1/C=C1\SC(=Nc2cccc(Cl)c2C)NC1=O	26
Cc1cccc(-c2noc(CN(C(=O)COc3ccc(C(C)C)cc3)C(C)C)n2)c1	n
C=C(C)CNC(=O)C1CCCN(C2CCN(C3Cc4ccccc4C3)CC2)C1 (configuration not stated)	n
O=C(CC(=O)Nc1ccccc1F)Nc1ccc2nc3n(c(=O)c2c1)CCCCC3	n
N#C/C(=C/c1cn(Cc2ccccc2Cl)c2ccccc12)C(=O)Nc1cccc(Cl)c1	n
COc1cc(C)c(Cl)cc1S(=O)(=O)NCCc1c(C)[nH]c2ccccc12	n
O=C(NC1CCC1)C1CCCN(C2CCN(Cc3ccncc3)CC2)C1 (configuration not stated)	n
O=C1NN(c2cccc(Cl)c2)C(=O)/C1=C/c1ccccc1O	n
Cc1ccc(-c2[nH]ncc2CNCc2cc(C)n(C)n2)cc1C	n
COc1cc(Cl)c(C)cc1NC(c1ccccc1)c1nnc(-c2ccccc2Cl)o1 (configuration not stated)	n
Cc1oc(-c2cccc(NC(=O)CCc3cccnc3)c2)nc1CNC(=O)Cc1ccc(Cl)cc1	n
O=C1N(Cc2cccc(F)c2F)CCCC1(O)CNC1CCC1 (configuration not stated)	n
CN1CCN(c2cnn(Cc3c(F)cccc3C(F)(F)F)c(=O)c2)CC1	n
COc1cc(/C=C2\C(=O)NN(c3ccccc3)C2=O)cc(Br)c1OC(=O)C12CC3CC(CC(C3)C1)C2	27.4
Cc1ccc(N2C(=O)/C(=C/c3ccc(N4CCN(C)CC4)o3)C(=O)NC2=S)cc1	n
COc1ccc2c(c1)C(O)(C(F)(F)F)C(=O)O2 (configuration not stated)	n
CCOC(=O)C1CC(OC2CCCCC2)C(c2ccccc2)=NC(=O)C1=O (configuration not stated)	n
CC1=C(C#N)C(=O)N(CC(C)O)C(=O)C1N=Nc1ccc(S(N)(=O)=O)cc1 (configuration not stated)	n
CCc1cccc2c(/C=C3/C(=O)NC(=S)N(CC)C3=O)cn(CCOc3ccccc3Cl)c12	n
COc1c(S(=O)(=O)N2CCN(C(c3ccccc3)c3ccccc3)CC2)ccc(Cl)c1Cl	n
CN=C1CC=CC=C(C(=O)/C=C/c2c(Cl)cccc2Cl)C1=O	n
CCCN(CCC)c1ccc(/C=C2/N=C(c3ccccc3)OC2=O)cc1	41.9
Cc1nonc1CN(C)C(=O)c1cc(NC(=O)CC2CCCC2)cc2nc(C3CCCO3)n(C)c12 (configuration not stated)	n
COc1cc2c(c(O)c1OC)C(=O)C(=O)CC=C2	32.5
CN1C(=O)C(Cc2ccc(Br)s2)=NC1=S	n
O=C(O)CCCCCNC(=O)C(Cc1ccccc1)=NC(=O)c1cccc(Br)c1	n
COc1ccc(N2C(=O)/C(=C/c3cc(C)n(-c4ccc(Cl)c(C(=O)O)c4)c3C)C(=O)NC2=S)c(OC)c1	79.5
